# Screening data (PubChem)
# Sampled rows, rich in hits. Any-hit rate of the full collection: about 3.4%.
# FBW7 activator – activators of human E3 ligase FBW7 | Q969H0 | AlphaScreen FBW7–phospho-cyclin E peptide binding, activator screen | normalized activity (activation), % at 26.1 µM | 650,000 compounds, 0.13% hits; in the data active = normalized activity above about 1.9%;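 note: purified mutant Fbw7 with reduced substrate affinity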
# TEAD-YAP inh – TEAD-YAP interaction inhibition | HEK-TIYL cells, TEAD-Gal4/YAP UAS-luciferase luminescence | inhibition, % at 9.12 µM | 640,000 compounds, 1.4% hits | AID 1259422; in the data active = inhibition above about 32%
# MITF inh – human MITF inhibition, primary screen; O75030; AlphaScreen MITF homodimerization, bead proximity signal; inhibition, % at 2.6 µM; 650,000 compounds, 0.91% hits; AID 1259374; in the data active = inhibition above about 50%
# GPR151 activ – activators of human GPR151; 650,000 compounds, 1% hits; activation, % at 11.2 µM; PathHunter beta-arrestin GPR151 cells, luminescence; Q8TDV0; in the data active = activation above about 4.9%
# Target sequence (Q8TDV0 whole entry, looked up): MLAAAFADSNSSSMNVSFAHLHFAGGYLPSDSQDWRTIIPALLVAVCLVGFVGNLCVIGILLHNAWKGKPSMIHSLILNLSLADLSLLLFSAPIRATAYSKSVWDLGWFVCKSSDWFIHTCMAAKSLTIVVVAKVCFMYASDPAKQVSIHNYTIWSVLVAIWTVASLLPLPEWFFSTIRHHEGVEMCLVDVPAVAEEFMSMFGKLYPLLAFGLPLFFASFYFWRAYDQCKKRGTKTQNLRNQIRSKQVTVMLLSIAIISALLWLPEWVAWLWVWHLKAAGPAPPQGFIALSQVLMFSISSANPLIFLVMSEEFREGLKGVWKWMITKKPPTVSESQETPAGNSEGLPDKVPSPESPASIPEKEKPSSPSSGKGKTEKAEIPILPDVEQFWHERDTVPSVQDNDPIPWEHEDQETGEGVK
# GPR151 conf act – human GPR151 activation, confirmation screen. activation, % at 11.2 µM. shares compounds with GPR151 activ. 6,700 tested, under 10 active. AID 1508609. GPR151 PathHunter beta-arrestin cells, luminescence, 90 min; % of EA-reagent control over plate median;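 active = mean percent activation across replicates above the confirmation screen cutoff of 4.91%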
# GPR119 counter – GPR119 activation, counter-screen for GPR151 activators. GPR119 PathHunter beta-arrestin cells, luminescence, 90 min; 0 = compound-well median, 100 = enzyme-acceptor control. shares compounds with GPR151 activ. activation, % at 11.2 µM. 6,700 compounds, 0.3% hits. AID 1508611;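 active = mean percent activation in the counterscreen above 29.09%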;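 note: counterscreen on off-target GPR119 to flag nonselective hits from the GPR151 activator screen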
# A number is an active result; . = inactive; / = no result given; ! = repeats disagree.
SMILES,FBW7 activator,TEAD-YAP inh,MITF inh,GPR151 activ,GPR151 conf act,GPR119 counter
COc1ccc(-c2cc(C(F)(F)F)n3nc(C(=O)Nc4ccccc4C(F)(F)F)c(Cl)c3n2)cc1OC,.,.,.,6.0,.,.
CCOC(=O)CSc1ccc(C(=O)N(CC)CC)cc1[N+](=O)[O-],.,.,.,6.8,.,.
COc1ccc(CN2CCN(Cc3cccc(F)c3)CC2)c(OC)c1OC,.,.,.,.,/,/
CN1CCN(c2cc(-c3cn[nH]c3)ccc2NC(=O)Cc2cccc(Cl)c2)CC1,.,.,.,5.2,6.6,54.2
Cc1cc(NC(=O)Cn2cnc([N+](=O)[O-])n2)nn1CC(=O)NCc1ccco1,.,.,.,5.5,.,.
COCc1c(C(=O)N/N=C/c2ccccc2Cl)nnn1-c1nonc1N,.,.,.,.,/,/
COc1ccccc1-n1c(=S)sc2c(=O)n(-c3ccccc3)c(SCC(=O)NC3CCCCC3)nc21,.,.,.,6.0,.,.
COc1cc(OC)cc(C(=O)Nc2sc3c(c2C#N)CCN(C(C)=O)C3)c1,.,60.6,.,7.3,.,.
O=C(Nc1nnc(-c2ccc(Cl)cc2)o1)c1cccc(C(F)(F)F)c1,/,/,/,.,/,/
Cc1cc(NC2CC2)nc(Nc2cnccn2)n1,.,.,.,.,/,/
O=C(Cc1ccc2c(c1)OCO2)N1CCC(O)(c2cccc(F)c2)CC1,.,.,.,6.8,.,.
O=C(Nc1ccccc1)Nc1ccc(C(=O)O)cc1,.,.,.,.,/,/
Cc1nc2sccn2c1CN1CCCC(CO)(Cc2cccc(Cl)c2)C1 (stereo not given),.,42,.,5.0,.,.
CC1CCCC(NCc2c(C(=O)O)n(Cc3ccccc3F)c3ccccc23)C1C (stereo not given),.,.,.,13,.,.
CCOc1ccc(/C=C2\SC(=S)N(C(C)C(=O)O)C2=O)cc1 (stereo not given),.,.,.,11,.,.
COc1cccc2c1OC1(CCN(C(=O)C3Cc4ccccc4O3)CC1)OC2 (stereo not given),.,.,.,.,/,/
CC(=O)c1ccc(N2CCN(C(=O)Nc3ccc(C)cc3)CC2)cc1,.,.,.,.,/,/
O=c1c2ccccc2ncn1CCCCOc1ccc(Cl)cc1,.,.,.,.,/,/
Cc1sc2nc(C3CCCN(C(=O)Cc4ccc(F)cc4)C3)[nH]c(=O)c2c1C (stereo not given),.,.,.,.,/,/
CC(C)(C)C(=O)N1CCc2cc(NC(=O)C3CC3)ccc21,.,.,.,.,/,/
CC(=O)NC(=S)Nc1ccc(Oc2ccccc2)cc1,.,.,.,.,/,/
CC1(C)OC(=O)N2CCN3C(=O)OC(C)(C)C3(C)C(Br)=C21 (stereo not given),.,.,.,6.0,.,.
CCOC(=O)CC1CCCCN1Cc1nc(NCCCC(=O)OC)c2ccccc2n1 (stereo not given),.,.,.,.,/,/
CCOc1ccccc1-n1c(=S)sc2c(=O)n(-c3ccc(C)cc3)c(SCC(=O)NCc3ccco3)nc21,.,.,.,.,/,/
OCc1cn(-c2ccccc2)nc1-c1ccc2c(c1)OCCO2,.,.,.,.,/,/
SMILES,FBW7 activator,TEAD-YAP inh,MITF inh,GPR151 activ,GPR151 conf act,GPR119 counter
O=C(CCCn1c(=O)[nH]c2ccccc2c1=O)N1CCN(c2ccc(Cl)cc2)CC1,.,.,.,5.5,.,.
COCCCNC(=O)CN(c1ccc(I)cc1)S(C)(=O)=O,.,.,.,6.7,.,.
CC(=O)c1cccc(NC(=O)Cn2nc(C(F)(F)F)c(Cl)c2C)c1,.,.,.,.,/,/
COc1ccc(C(=O)Nc2cc([N+](=O)[O-])ccc2OC)cc1,.,.,.,.,/,/
NC(=O)C1CCN(CC(=O)Nc2ccc(Br)cc2F)CC1,.,.,.,.,/,/
CC(C)(Cc1ccc(O)cc1)NC(=O)SCc1ccccc1,.,.,.,.,/,/
COC(=O)c1cccc(Nc2nc(C)cc(C)n2)c1,.,.,.,12,.,.
COCCCNC(=O)CC1C(=O)NCCN1Cc1ccc(OC)cc1F (stereo not given),.,.,.,.,/,/
O=C(CN1C(=O)COc2cc(S(=O)(=O)N3CCCC3)ccc21)NC1CCCCCCC1,.,.,.,7.1,.,.
CCCCC1CN(CCC(=O)NCc2c(C)nn(CC)c2C)Cc2ccccc2O1 (stereo not given),.,.,.,7.5,.,.
CC(C)(C)C1CCc2nc(N)sc2C1 (stereo not given),.,.,.,.,/,/
Cc1ccc(C(=O)Nc2nnc(S(=O)(=O)N3c4ccccc4CC3C)s2)cc1 (stereo not given),.,.,.,5.6,.,.
CCOc1cc(C2CC(=O)NC(SCC(=O)Nc3ccc(C)cc3C)=C2C#N)ccc1O (stereo not given),.,.,.,.,/,/
CCOC(=O)c1c(NC(=S)Nc2cccnc2)sc(C)c1C,.,.,.,5.3,.,.
Cc1ccsc1/C=C(\C#N)C(=O)NCc1cccnc1,.,.,.,12,.,.
CCCNC(=O)c1ccc([N+](=O)[O-])c(C)c1,.,.,.,.,/,/
COc1cccc(NC(=O)c2cnc(N3CCN(c4ccccc4OC)CC3)c3ccccc23)c1,.,.,.,.,/,/
CCOCCCNC(=O)c1ccc(CNS(=O)(=O)c2ccc(C)cc2)cc1,.,.,.,.,/,/
CC(N)(Cc1ccc(O)cc1)C(=O)O (stereo not given),.,.,.,5.2!,.,.
O=C(NCc1ccc2c(c1)OCO2)C(=O)Nc1ccccc1,.,.,.,.,/,/
CN(C)CCNC(=O)C(=O)Nc1ccccc1,.,.,.,8.4,.,.
CN1CCN(c2c(F)cc3c(=O)c(C(=O)O)cn4c3c2OCN4C)CC1,.,.,.,.,/,/
Nc1ncc(Br)cc1S(=O)(=O)N1CCN(C2CCCCC2)CC1,.,.,.,13,.,.
Cc1ccc(NC(=O)COc2ccccc2)c(N)c1,.,.,.,.,/,/
COc1ccc(N=Cc2c(O)[nH]c(=S)[nH]c2=O)cc1OC,.,.,.,7.2,.,.
SMILES,FBW7 activator,TEAD-YAP inh,MITF inh,GPR151 activ,GPR151 conf act,GPR119 counter
CCCCNc1nc(SCC(=O)c2ccc(O)c(O)c2)nc2ccccc12,.,.,55.9,5.6,.,.
Cc1sc2ncnc(Sc3nnc4ccccn34)c2c1C,.,.,.,.,/,/
CCN(CC)c1cc(N)c([N+](=O)[O-])cc1F,.,.,.,6.5,.,.
N#Cc1ccc(NC(=O)COC(=O)CCC(=O)c2ccc3c(c2)OCCO3)cc1,.,.,.,11,6.8,.
O=C(COc1ccc(C(=O)NCCc2ccccc2)cc1)Nc1ccccc1F,.,.,.,28,.,.
COc1cc(-c2cnc3c(NC4CCC(O)CC4)nccn23)cc(OC)c1OC (stereo not given),.,.,.,.,/,/
CCCCC(=O)Nc1sc(C(=O)OC)c(C)c1C(=O)OCC,.,.,.,.,/,/
